Pf apPOL block: Pf-apPOL DNA polymerase inhibition; Recombinant Pf-apPOL, molecular beacon fluorescence, 1.5 h; inhibition, % at 10 µM; hit rate 0.25% among 210,000; AID 1794808
mHTT-CaM PPI inh: disrupts binding of mutant huntingtin to calmodulin; inhibition, % at 15 µM; AID 1671202; P42858; AlphaScreen His-mHTT/GST-CaM binding, luminescence; hit rate 3.6% among 190,000;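 further: 0% = both proteins with DMSO and 100% = one protein alone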
An asterisk follows results filed as active; · = not tested or not shown; ! = not confirmed by another sample. Sampled rows, rich in hits. Any-hit rate of the full collection: about 3.5%. No stated cut-off is given here; in the data, active means inhibition above about 50%; inactive means the rest.

SMILES | Pf apPOL block | mHTT-CaM PPI inh
Nc1ccc(Oc2cccc(Oc3ccc(N)cc3)c2)cc1 | -18 | 52*
CCN(CC)C(=O)c1cc2c(s1)CCC(C(=O)Nc1ccccc1F)C2 (stereo not drawn) | -1 | -2
Cc1cc(Br)c2c3c(c(N)c(=O)[nH]c13)-c1ccccc1C2=O | -2 | 29
N#Cc1c(SCC(=O)C23CC4CC(CC(C4)C2)C3)sc2c(O)cc(=O)[nH]c12 | · | 1
Cc1ccc(-c2noc(-c3c(-c4c(F)cccc4Cl)noc3C)n2)cc1 | 3 | ·
Cc1c(Cl)cccc1NC(=O)CN1CCc2ccccc2C1C(=O)N1CCC(C)CC1 (stereo not drawn) | -6 | 69*
Brc1ccc(-c2nn3c(-c4ccccn4)nnc3s2)o1 | · | 85*
CSc1nc(N)nc(SCc2ccc(Cl)c(Cl)c2)c1C#N | 0 | 74*
O=[N+]([O-])c1cccc(-c2ccc(CN3CCOCC3)o2)c1 | -2 | 7
O=C(OC1OC2COC(=O)c3cc(O)c(O)c(O)c3-c3c(cc(O)c(O)c3O)C(=O)OC(C2O)C1O)c1cc(O)c(O)c(O)c1 (stereo not drawn) | 99* | ·
O=C(Nc1nc(COc2ccccc2)cs1)c1ccncc1 | -1 | -2
O=S(=O)(Nc1cccnc1)c1ccc2[nH]c3c(c2c1)CCCCC3 | -4 | 35
C=CCc1cccc2cc(C(=O)OC(C)C(=O)c3ccc(C)cc3)c(=O)oc12 (stereo not drawn) | -6 | -11
Cc1cc(C)nc(Nc2nc(C(=O)NCCc3c[nH]c4ccccc34)cs2)n1 | -6 | 86*
Cc1ccc(NC(=O)Cc2nc(-c3ccccc3)n[nH]2)cc1F | -6 | -4
CC(=O)Nc1ccc(Nc2ncc([N+](=O)[O-])cc2[N+](=O)[O-])cc1 | 7 | 8
COc1ccc(C=C2Oc3cc(OCC(N)=O)ccc3C2=O)c(OC)c1 | -4 | 2
O=C(Nc1nnc(-c2ccsc2)o1)c1cc(-c2ccccc2)on1 | -228 | -4
Cc1cccc(NC(=O)Cn2cccc2-c2nc(-c3ccccc3)cs2)n1 | -2 | 32
Cc1noc(C)c1CC(=O)N1CCC(c2nc(C3CC3)n[nH]2)CC1 | -4 | -2
CC1(c2ccc(Cl)cc2)CC(C)(C)N(C(=O)c2cccnc2)c2ccccc21 (stereo not drawn) | 4 | 48
O=C(Cc1ccc([N+](=O)[O-])cc1)Nc1ccc(F)c(Cl)c1 | 9 | -1
COc1cc(C2Oc3ccccc3C3CC(c4cccs4)=NN32)cc(OC)c1O (stereo not drawn) | 8 | 47
O=C(NCc1cccnc1)C1CCCN(c2ncccc2-c2noc(C3CCC3)n2)C1 (stereo not drawn) | -5 | 2
COc1ccc(C2CC(O)(c3ccccc3)Oc3cc(OC)c(OC)c(OC)c32)cc1 (stereo not drawn) | -2 | 86*
SMILES | Pf apPOL block | mHTT-CaM PPI inh
COc1ccc(NC(=O)N2CCCC2c2nc(-c3ccccc3OC)no2)cc1Cl (stereo not drawn) | -2 | 7
COc1cc(C(=O)Nc2ccc(-c3nc4cc(Cl)ccc4o3)cc2)cc(OC)c1OC | -2 | -2
O=C(NNC(=S)NC1CCCCC1)c1[nH]ncc1[N+](=O)[O-] | · | 61*
O=C(Nc1ccc(S(=O)(=O)Nc2nccs2)cc1)Nc1ccc(Cl)c(Cl)c1 | -3 | 78*
Cc1ccc2[nH]c3c(c2c1)CCCC3NC(N)=O (stereo not drawn) | -10 | 30
COc1ccc(CCN2C(=S)NC3c4cc([N+](=O)[O-])ccc4OC2(C)C3C)cc1OC (stereo not drawn) | 0 | 61*
Clc1cc2nc(-c3ccco3)c(-c3ccco3)nc2cc1Cl | -5 | 100*
COc1ccc(-c2cc(-c3ccccc3)nc(=O)[nH]2)cc1 | -6 | 3
COc1ccccc1NC(=O)c1c(N)sc2c1CCCC2 | -4 | 31
O=C1NN(c2ccc(Br)cc2)C(=O)/C1=C/c1cc([N+](=O)[O-])ccc1Cl | 1 | 89*
COc1ccc(CNC(=O)c2cc3c(n2C)CCN(Cc2ccc(F)cc2)C3)cc1OC | -5 | 76*
Cc1cc(O)c(CN2CCOCC2)c2c1C(=O)C(=Cc1ccncc1)O2 | -8 | 4
Cn1nc(C(=O)NCc2ccccc2)c2c1CCN(C(=O)c1ccc(F)cc1)C2 | 3 | 19
Cc1ccc(OCC(=O)Nc2sc3c(c2C#N)CCCC3)cc1 | -3 | 1
COc1cc(C(Nc2cc(C)ccn2)c2ccc3cccnc3c2O)ccc1O (stereo not drawn) | 2 | 100*
COc1cc2c(cc1OC)C(COc1ccccc1OC)N(C(=O)C(C)C)CC2 (stereo not drawn) | 0 | 9
O=C(NCC1CCCO1)c1cccc(NC(=O)c2cccc(Cl)c2)c1 (stereo not drawn) | 0 | 2
COc1cc(-c2noc(C)c2/C=C/c2ccc(N)cc2)cc(OC)c1OC | -5 | 53*
CC1=CC(C)(C)Nc2cc(CN(C)C)c(O)cc21 | -2 | 98*
O=C(NCc1cccs1)C1CN(C(=O)c2cccs2)CC12CCCCC2 (stereo not drawn) | -3 | 5
O=C(COc1ccc(F)cc1)Nc1cc(F)c2[nH]c(=O)ccc2c1 | 4 | -6
Cc1cccc(C(=O)N2CCN(C)CC2)c1 | 1 | 0
CC(C)(C)NC(=O)N1CCN(c2cc(-c3cccc(F)c3)ncn2)CC1 | -2 | -12
CCCCC(=O)NC(c1ccc(OC)cc1)c1cc(Cl)c2cccnc2c1O (stereo not drawn) | 10 | 26
CCN(CC)c1ccc(/C=C2/C(=O)N(c3ccc(C)c(C)c3)N=C2C)cc1 | -1 | 86*
SMILES | Pf apPOL block | mHTT-CaM PPI inh
CS(=O)(=O)c1ccc(-c2nnn(CC(=O)Nc3ccc(OC(F)(F)F)cc3)n2)cc1 | -3 | 9
CCCCC1=NN(C(=O)COc2ccc(Cl)c(C)c2)C(O)(C(F)(F)F)C1 (stereo not drawn) | 0 | 100*
CCN1C(=O)c2cccnc2Sc2cc(C(=O)NCc3ccccc3F)ccc21 | -3 | 10
Cc1c(C(=O)ON=C(N)c2ccc(C(F)(F)F)cc2)sc2cc(C(C)(C)C)sc12 | -4 | ·
O=C1CSC2(C(=O)Nc3ccc(Br)cc32)N1c1cccc([N+](=O)[O-])c1 (stereo not drawn) | -12 | 17
COc1cc(CN2CCCCCC2)cc([N+](=O)[O-])c1O | -5 | 0
CCCN(CC)CCCNC(=O)C1CCN(c2nc3cccnc3s2)CC1 | 1 | -4
COc1ccc(S(=O)(=O)NCc2ccc(F)cc2)cc1OC | 68* | -1
CSc1cccc(C(=O)N(CCn2cccn2)c2nc3c(Cl)cccc3s2)c1 | -5 | 100*
N#C/C(=C\c1cn[nH]c1-c1ccccc1)S(=O)(=O)c1ccc(Cl)cc1 | 12 | 89*
COc1ccc(C2CC(O)(c3ccccc3)Oc3cc(OC)cc(OC)c32)cc1 (stereo not drawn) | -3 | 92*
Cc1cccc(N2CCN(C(=O)c3ccc(Cl)c(Cl)c3)C(C)C2=O)c1C (stereo not drawn) | -1 | 16
COc1ccc(C(=O)Nc2cc(OC)cc3cccnc23)cc1 | 4 | -9
COc1ccccc1CNS(=O)(=O)c1ccc(F)c(C(=O)Nc2ccc(F)c(F)c2)c1 | 1 | -1
C=CCOc1c(Br)cc(/C=C2\C(=O)ON=C2C)cc1OC | -2 | 21
Cc1ccc(C(=O)N2CCC(c3nc(C(=O)N4CCCC4)c(C)o3)CC2)cc1F | -1 | 8
COc1ccc(-c2ccccc2)cc1NCc1ccc2c(c1)OCO2 | -2 | 57*
Cc1ccc(C2=NC(=O)/C(=C\c3cc(O)c(O)c(Br)c3)S2)cc1 | 10 | 95*
CSc1nnc(-c2nn(C)c3c2CN(C(C)=O)CC3)n1C | -1 | 0
c1ccc(-c2csc(NCc3ccco3)n2)nc1 | -18 | 99*
CSC[C@H]1CN(CCc2ccccc2)C(=O)[C@@H]1CC(=O)Nc1ccc(Br)cc1 | -4 | 63*
